According to the supplement of paper PMC12067093, “Discovery and optimisation of a covalent ligand for TRIM25 and its application to targeted protein ubiquitination” (Chemical Science, 2025):
Targets with the largest changes are over-represented here; the source holds about 21,000 in all.

Compound: Cc1cc(ccc1-c1ccccc1)C(=O)N1CCCN(CC1)C(=O)CCl [compound 10]
Assay: probe-labelled cysteine peptide fold change vs DMSO (competition) (log2 fold change); higher = less target engagement (more negative = stronger competition)
Conditions: THP-1, incubation time: 4 h
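Further: competitive profiling in live THP-1 cells: cysteine peptides tagged with an iodoacetamide desthiobiotin (IA-DTB) probe, intensity after compound treatment relative to DMSO-treated cells.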

Chain of UniProt Q6DD87 (Q6DD87 whole entry, looked up): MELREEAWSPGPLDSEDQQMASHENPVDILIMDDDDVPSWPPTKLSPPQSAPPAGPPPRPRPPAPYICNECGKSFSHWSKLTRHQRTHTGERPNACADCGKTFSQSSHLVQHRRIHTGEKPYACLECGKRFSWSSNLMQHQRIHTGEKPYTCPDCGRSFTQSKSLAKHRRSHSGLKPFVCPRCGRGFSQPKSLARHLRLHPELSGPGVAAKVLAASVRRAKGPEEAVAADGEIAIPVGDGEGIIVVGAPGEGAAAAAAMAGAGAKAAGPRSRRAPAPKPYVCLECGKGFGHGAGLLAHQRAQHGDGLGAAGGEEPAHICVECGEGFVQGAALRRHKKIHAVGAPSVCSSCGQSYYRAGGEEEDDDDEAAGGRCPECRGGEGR
Chain of UniProt P63104 (P63104 whole entry, looked up): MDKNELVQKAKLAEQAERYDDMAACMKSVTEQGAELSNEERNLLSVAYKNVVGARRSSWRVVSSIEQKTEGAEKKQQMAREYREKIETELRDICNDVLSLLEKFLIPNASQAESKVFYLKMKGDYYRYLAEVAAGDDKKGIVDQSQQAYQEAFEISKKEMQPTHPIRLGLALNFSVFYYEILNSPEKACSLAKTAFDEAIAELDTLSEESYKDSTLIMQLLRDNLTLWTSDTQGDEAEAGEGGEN
Chain of UniProt Q9ULM3 (Q9ULM3 whole entry, looked up): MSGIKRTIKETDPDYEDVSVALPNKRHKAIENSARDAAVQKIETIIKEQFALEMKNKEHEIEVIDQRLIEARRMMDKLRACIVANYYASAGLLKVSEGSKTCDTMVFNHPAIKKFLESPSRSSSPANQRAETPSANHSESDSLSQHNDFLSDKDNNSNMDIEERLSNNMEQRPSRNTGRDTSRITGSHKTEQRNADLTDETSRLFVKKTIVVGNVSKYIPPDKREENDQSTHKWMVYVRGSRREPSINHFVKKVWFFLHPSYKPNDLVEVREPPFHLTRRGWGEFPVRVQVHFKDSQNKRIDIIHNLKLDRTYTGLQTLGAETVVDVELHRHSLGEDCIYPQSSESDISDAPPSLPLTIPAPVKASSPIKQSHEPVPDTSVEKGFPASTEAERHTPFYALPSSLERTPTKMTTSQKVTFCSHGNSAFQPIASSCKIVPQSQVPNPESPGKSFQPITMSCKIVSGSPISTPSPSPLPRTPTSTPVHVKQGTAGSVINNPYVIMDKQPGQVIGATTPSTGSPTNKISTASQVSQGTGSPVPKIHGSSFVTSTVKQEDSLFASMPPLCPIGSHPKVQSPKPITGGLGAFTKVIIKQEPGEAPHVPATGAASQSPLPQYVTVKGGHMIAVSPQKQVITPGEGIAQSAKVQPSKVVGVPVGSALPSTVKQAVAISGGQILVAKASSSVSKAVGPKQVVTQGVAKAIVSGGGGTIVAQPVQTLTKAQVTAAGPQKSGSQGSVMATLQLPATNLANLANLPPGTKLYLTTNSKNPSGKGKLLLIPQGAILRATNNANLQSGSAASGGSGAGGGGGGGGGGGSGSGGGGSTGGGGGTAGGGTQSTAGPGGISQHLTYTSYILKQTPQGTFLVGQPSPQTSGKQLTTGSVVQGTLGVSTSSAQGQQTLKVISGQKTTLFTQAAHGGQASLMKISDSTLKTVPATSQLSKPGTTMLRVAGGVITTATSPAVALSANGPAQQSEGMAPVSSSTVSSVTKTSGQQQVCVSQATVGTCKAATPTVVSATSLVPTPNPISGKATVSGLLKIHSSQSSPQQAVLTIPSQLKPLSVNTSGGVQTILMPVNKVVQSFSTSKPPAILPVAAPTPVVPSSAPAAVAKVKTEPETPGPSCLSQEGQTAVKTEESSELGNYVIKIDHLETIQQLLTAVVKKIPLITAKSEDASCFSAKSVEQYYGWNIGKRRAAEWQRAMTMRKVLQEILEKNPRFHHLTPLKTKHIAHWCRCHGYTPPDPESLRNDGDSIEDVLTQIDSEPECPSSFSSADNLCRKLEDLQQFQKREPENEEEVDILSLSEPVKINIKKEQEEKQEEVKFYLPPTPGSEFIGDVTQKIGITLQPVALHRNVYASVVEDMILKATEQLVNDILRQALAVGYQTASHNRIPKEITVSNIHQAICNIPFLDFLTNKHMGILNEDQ
Chain of UniProt Q9H6Y2 (Q9H6Y2 whole entry, looked up): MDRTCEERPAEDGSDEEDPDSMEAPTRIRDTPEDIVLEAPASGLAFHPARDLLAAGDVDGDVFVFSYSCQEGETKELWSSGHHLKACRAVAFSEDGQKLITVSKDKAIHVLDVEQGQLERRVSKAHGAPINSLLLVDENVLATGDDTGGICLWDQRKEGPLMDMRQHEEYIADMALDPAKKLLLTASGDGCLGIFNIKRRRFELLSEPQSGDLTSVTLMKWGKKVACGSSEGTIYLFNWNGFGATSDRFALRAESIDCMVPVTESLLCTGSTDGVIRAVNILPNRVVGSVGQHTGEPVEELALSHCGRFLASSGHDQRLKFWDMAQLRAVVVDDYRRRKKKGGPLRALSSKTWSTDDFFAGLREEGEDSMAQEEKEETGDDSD
Chain of UniProt O95218 (O95218 whole entry, looked up): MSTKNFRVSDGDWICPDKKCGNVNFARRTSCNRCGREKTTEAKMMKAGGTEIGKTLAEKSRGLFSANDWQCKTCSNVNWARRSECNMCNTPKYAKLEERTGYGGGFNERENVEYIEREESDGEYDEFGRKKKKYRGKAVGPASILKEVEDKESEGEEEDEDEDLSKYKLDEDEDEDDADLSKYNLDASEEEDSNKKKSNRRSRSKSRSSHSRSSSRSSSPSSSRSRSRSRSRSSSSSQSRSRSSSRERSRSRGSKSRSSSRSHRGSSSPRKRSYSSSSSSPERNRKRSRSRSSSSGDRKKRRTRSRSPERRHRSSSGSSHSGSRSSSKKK
Chain of UniProt Q86UK7 (Q86UK7 whole entry, looked up): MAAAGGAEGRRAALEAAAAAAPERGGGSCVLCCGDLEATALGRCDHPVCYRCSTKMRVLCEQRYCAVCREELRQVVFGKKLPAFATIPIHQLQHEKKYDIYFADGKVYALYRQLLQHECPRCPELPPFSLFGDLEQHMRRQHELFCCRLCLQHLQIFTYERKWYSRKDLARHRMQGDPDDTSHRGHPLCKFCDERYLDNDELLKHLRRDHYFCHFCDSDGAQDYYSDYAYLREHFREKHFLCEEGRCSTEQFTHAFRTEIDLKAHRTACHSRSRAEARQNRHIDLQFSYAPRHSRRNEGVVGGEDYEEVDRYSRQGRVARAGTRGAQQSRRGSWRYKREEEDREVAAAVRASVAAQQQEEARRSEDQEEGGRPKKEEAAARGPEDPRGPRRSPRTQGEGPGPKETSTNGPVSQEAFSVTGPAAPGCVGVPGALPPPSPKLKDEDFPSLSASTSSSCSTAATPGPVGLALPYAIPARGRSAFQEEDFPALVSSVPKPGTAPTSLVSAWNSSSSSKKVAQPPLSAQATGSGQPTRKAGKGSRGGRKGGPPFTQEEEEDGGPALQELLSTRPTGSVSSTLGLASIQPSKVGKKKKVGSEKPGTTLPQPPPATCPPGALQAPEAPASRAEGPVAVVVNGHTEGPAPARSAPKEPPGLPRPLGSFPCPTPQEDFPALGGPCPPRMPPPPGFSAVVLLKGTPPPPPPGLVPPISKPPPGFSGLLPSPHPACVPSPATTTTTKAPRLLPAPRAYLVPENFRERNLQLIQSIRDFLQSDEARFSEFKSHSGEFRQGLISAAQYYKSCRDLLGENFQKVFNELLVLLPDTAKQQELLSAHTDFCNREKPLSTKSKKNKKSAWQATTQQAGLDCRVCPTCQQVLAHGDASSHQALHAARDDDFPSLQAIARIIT
Chain of UniProt P25490 (P25490 whole entry, looked up): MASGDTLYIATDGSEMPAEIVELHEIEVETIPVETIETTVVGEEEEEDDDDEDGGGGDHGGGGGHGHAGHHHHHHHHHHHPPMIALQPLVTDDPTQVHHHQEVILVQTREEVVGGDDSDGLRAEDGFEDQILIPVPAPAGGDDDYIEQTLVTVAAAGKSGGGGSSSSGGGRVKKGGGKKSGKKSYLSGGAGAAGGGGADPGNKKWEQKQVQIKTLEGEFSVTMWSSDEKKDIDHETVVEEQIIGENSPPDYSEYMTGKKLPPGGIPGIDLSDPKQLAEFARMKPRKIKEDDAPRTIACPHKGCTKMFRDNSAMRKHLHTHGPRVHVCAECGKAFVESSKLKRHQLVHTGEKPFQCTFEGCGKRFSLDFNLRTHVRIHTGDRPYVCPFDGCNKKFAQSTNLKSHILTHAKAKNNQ
Chain of UniProt Q9HAD4 (Q9HAD4 whole entry, looked up): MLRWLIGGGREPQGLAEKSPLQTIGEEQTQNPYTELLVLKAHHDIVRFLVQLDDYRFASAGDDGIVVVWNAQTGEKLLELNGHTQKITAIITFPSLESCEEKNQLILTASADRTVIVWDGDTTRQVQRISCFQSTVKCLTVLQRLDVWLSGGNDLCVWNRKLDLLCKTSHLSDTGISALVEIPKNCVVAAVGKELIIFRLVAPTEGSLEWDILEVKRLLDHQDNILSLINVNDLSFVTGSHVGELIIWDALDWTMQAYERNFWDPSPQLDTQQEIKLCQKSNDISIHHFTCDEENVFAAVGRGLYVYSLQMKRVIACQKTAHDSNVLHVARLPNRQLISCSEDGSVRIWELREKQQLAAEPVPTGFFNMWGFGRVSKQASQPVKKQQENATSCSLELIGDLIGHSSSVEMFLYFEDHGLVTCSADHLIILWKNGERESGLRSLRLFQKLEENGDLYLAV
Chain of UniProt Q5VV52 (Q5VV52 whole entry, looked up): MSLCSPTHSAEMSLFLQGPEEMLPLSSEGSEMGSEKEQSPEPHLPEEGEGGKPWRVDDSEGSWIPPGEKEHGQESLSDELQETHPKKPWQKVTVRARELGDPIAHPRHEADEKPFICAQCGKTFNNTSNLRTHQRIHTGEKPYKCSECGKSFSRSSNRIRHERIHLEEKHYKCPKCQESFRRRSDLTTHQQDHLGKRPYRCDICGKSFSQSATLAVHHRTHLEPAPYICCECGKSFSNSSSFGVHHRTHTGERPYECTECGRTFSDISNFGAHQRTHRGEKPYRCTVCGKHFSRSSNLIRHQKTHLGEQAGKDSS

Target	probe-labelled cysteine peptide fold change (10 µM)	probe-labelled cysteine peptide fold change (50 µM)
ZMYND11_Q15326_126_CLSDEFR (UniProt Q15326)	-0.00978	0.0128
WDR41_Q9HAD4_291_SNDISIHHFTCDEENVFAAVGR (UniProt Q9HAD4)	0.135	0.418
WDR82_Q6UXN9_195_TCEWTGLK (UniProt Q6UXN9)	-0.0459	0.418
WDR48_Q8TAF3_366_GGASIIQCHILNDKR (UniProt Q8TAF3)	0.239	-0.0402
ZMYM2_Q9UBW7_608_LYNFCNSSCVAK (UniProt Q9UBW7)	-0.186	-1.35
ZC3H10_Q96K80_140_EEVPICR (UniProt Q96K80)	-0.106	0.152
YY1_P25490_390_IHTGDRPYVCPFDGCNK (UniProt P25490)	0.136	0.715
ZNF691_Q5VV52_260_THTGERPYECTECGR (UniProt Q5VV52)	0.396	1.19
ZNF579_Q8NAF0_77_LSHSGLRPHACPLCPK (UniProt Q8NAF0)	0.112	-0.0195
ZC3HAV1_Q7Z2W4_513_VDDHDSEEICLDHLCK (UniProt Q7Z2W4)	0.0207	-0.396
WNK1_Q9H4A3_1135_VVECQLETHNRK (UniProt Q9H4A3)	0.208	0.14
YWHAZ_P63104_94_DICNDVLSLLEK (UniProt P63104)	0.233	0.309
WDR5_P61964_205_IWDTASGQCLK (UniProt P61964)	0.16	0.0228
ZNF516_Q92618_165_KGAEGSACAPGEAK (UniProt Q92618)	0.0165	-0.317
ZC3HAV1_Q7Z2W4_7_ADPEVCCFITK (UniProt Q7Z2W4)	0.158	0.175
WDR55_Q9H6Y2_5_TCEERPAEDGSDEEDPDSMEAPTR (UniProt Q9H6Y2)	-0.668	-1.19
ZMYM2_Q9UBW7_612_LYNFCNSSCVAK (UniProt Q9UBW7)	-0.192	-1.33
ZNF638_Q14966_688_EQSLHYGSVLLITELPEDGCTEEDVR (UniProt Q14966)	0.0192	0.11
WDR43_Q15061_291_LAVVCR (UniProt Q15061)	0.0146	0.0317
YEATS2_Q9ULM3_565_QEDSLFASMPPLCPIGSHPK (UniProt Q9ULM3)	-0.301	-0.418

Target	probe-labelled cysteine peptide fold change (10 µM)	probe-labelled cysteine peptide fold change (50 µM)
ZNF217_O75362_641_SAVETQANNLICR (UniProt O75362)	-0.181	-0.0706
WDR6_Q9NNW5_830_LACHVMHLSSHR (UniProt Q9NNW5)	0.144	0.0864
ZNF280C_Q8ND82_388_ICELSFETEHILLQHMK (UniProt Q8ND82)	0.00547	0.0405
XXYLT1_Q8NBI6_386_IYHGNCNTPIPED (UniProt Q8NBI6)	-0.00561	-0.0309
ZNF562_Q6V9R5_17_EPICPFEEK<|>ZNF561_Q8N587_17_EPICPFEEK (UniProt Q8N587+Q6V9R5)	-0.186	-1.08
ZRANB2_O95218_20_CGNVNFAR (UniProt O95218)	-0.0495	-0.314
ZBTB7A_O95365_490_DGCNGVPSR (UniProt O95365)	0.000157	-0.0775
ZCCHC3_Q9NUD5_385_GHAFAQCPK (UniProt Q9NUD5)	0.0381	-0.0115
WASHC5_Q12768_385_WLMLHTADSACDPNNKR (UniProt Q12768)	-2.11	-2.63
WDFY4_Q6ZS81_88_AWEHSVGIICFPSLQR (UniProt Q6ZS81)	-0.23	0.423
ZC3H12A_Q5D1E8_374_RPSPSSQSSSLLTESEQCSLDGK (UniProt Q5D1E8)	-0.349	-0.484
WDHD1_O75717_285_GYAICGLAWHPTCGR (UniProt O75717)	-0.0417	-0.0589
YAE1_Q9NRH1_143_SITPPSHVVDLLDSIEDMDLCHVVPAEK (UniProt Q9NRH1)	-0.335	0.0421
ZW10_O43264_650_LGIVWQDVLPVNIYCK (UniProt O43264)	0.139	0.206
ZNF787_Q6DD87_350_IHAVGAPSVCSSCGQSYYR (UniProt Q6DD87)	-0.238	-0.311
ZNF512B_Q96KM6_6_TDPFCVGGR (UniProt Q96KM6)	-0.0569	0.0733
WRN_Q14191_1367_HGPDSGLQPSCDVNK (UniProt Q14191)	-0.126	-0.11
ZNF598_Q86UK7_867_VCPTCQQVLAHGDASSHQALHAAR (UniProt Q86UK7)	0.228	0.187
ZC3HAV1_Q7Z2W4_168_QQICNQQPPCSR (UniProt Q7Z2W4)	0.0782	-0.158
ZNF451_Q9Y4E5_476_TWFCECNQR (UniProt Q9Y4E5)	0.0139	0.0709
